Source: PubChem BioAssay (EPA / NIEHS)
Values joined by “and” are separate entries in the source; they are usually repeats but may differ in a detail not shown here. Identical values can stand only once. Results filed as inconclusive are left out. Active and inactive are the calls of the source. Rule for the calls: active = hit-call score of the fitted dose curve at least 0.9, where 1 is the maximum; inconclusive = response in the unintended direction; inactive = score below 0.9.

Biological target: Cellular tumor antigen p53 (Homo sapiens) (UniProt P04637)
Assay: TOX21_p53_BLA_p2_ratio: Tox21 HCT-116 p53 Agonism Beta-lactamase Assay, Ratio, Phase 2 (AID 2283592)
Procedure, shortened: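 First, HCT116 reporter cells settle for 5 h at 37C. Next, DMSO compound solutions are pinned in (217-fold dilution) and left 16 h. Finally, CCF4-AM substrate is loaded 2 h at room temperature and the 460/530 nm ratio read.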

Cellular tumor antigen p53 (Homo sapiens), sequence (P04637 whole entry, looked up): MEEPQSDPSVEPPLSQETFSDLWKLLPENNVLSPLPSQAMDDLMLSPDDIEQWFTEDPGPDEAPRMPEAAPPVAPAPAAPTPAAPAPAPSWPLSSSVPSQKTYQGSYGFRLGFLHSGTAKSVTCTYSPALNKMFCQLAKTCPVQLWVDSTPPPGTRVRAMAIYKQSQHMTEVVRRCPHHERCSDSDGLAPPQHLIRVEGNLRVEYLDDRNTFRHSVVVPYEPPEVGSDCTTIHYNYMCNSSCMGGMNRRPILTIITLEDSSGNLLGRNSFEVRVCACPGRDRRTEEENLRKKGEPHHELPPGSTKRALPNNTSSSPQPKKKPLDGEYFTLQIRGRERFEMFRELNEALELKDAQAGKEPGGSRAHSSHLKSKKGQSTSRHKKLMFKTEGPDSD

Row | Structure (SMILES) | outcome | AC50
1 | Oc1ccc(/C=C/c2cc(O)cc(O)c2)cc1 | inactive | –
2 | O=C(O)c1ccc2c(c1)C(=O)OC2=O | inactive | –
3 | N=C1C=CC(=C(c2ccc(N)cc2)c2ccc(N)cc2)C=C1 | – | 54.2 µM (active)
4 | CC1(C)[C@@H]2CC[C@@]1(C)C(=O)C2 | inactive | –
5 | Oc1ccc(-c2ccccc2)c(Cl)c1 | inactive | –
6 | C=C(C)C(=O)OCCOC(=O)C(=C)C | inactive | –
7 | Oc1c(Cl)cc(Cl)c(Cl)c1Cl | – | 34.4 µM (active) and 22.5 µM (active)
8 | O=C(O)C1CCC(C(=O)O)CC1 (stereo unspecified) | inactive | –
9 | CCCCNC(=S)NCCCC | inactive | –
10 | O=C(Cl)c1ccc(C(=O)Cl)cc1 | inactive | –
11 | C=C1C[C@H]2[C@@H]3C=C(C)C4=CC(=O)CC[C@]4(C)[C@H]3CC[C@]2(C)[C@@]1(OC(C)=O)C(C)=O | inactive | –
12 | CCCCCCO | inactive | –
13 | O=C(O[C@@H]1Cc2c(O)cc(O)cc2O[C@@H]1c1cc(O)c(O)c(O)c1)c1cc(O)c(O)c(O)c1 | inactive | –
14 | CC(=O)CC(=O)Nc1ccccc1C | inactive | –
15 | C=CC(=O)OCCCCCCCC(C)C | inactive | –
16 | CC(=O)c1ccccc1O | inactive | –
17 | CCCCC(=O)O | inactive | –
18 | O=C(O)/C=C/c1ccccc1 | inactive | –
19 | CCCCCC[C@@H](O)C/C=C\CCCCCCCC(=O)OCC(O)CO (stereo partly specified) | inactive | –
20 | Clc1cc(Cl)c(Cl)c(Cl)c1Cl | inactive | –
21 | CCCCCCCCCCCC(=O)OCC | inactive | –
22 | Fc1ccc(Br)cc1 | inactive | –
23 | CCCCCCOc1ccc(N)cc1 | inactive | –
24 | O=C1CCCCCCCCCCCN1 | inactive | –
25 | C1CNCCN1 | inactive | –
26 | CCCCCCCCCCCCc1ccc(O)cc1 | – | 65.5 µM (active)
